14 compounds from PubChem BioAssay can be followed below.

The nature of experiment [1]: inhibitors of TNFa-induced NFkB p65 translocation, primary screen, imaging, HUVEC, MLSMR starter and 10KST1 sets (AID 438;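 active = inhibition above 20% together with a positive visual image hit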;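 also: compound added about 3h40 before a 20 min TNFalpha stimulation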;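 as to inhibition: signal is the nuclear over cytoplasmic p65 intensity ratio per well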). The following applies: HUVEC TNFa-induced p65 nuclear translocation; cell count: measured here: nuclei count (cytotoxicity indicator), at 2.08 µM; inhibition: at 2 µM, stronger effect = higher value, 0% TNFa-plus-vehicle, 100% no-TNFa wells.
A short description of experiment [2]: reduction of polyQ htt aggregates in cells – imaging, exon1htt(103Q)mCFP cells, high-content imaging, primary screen (AID 483;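 active = visual image review flags a hit and inhibition of aggregation exceeds 20%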;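 also: compound exposure lasted 3 days before fixation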;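 as to nuclei count: percent of the per-plate median nuclei count of sample wells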). The following applies: exon1htt(103Q)mCFP cell line, aggregate imaging, at 2 µM; inhibition of aggregation: stronger effect = higher value; nuclei count: measured here: cell count, toxicity.
Experiment [3] is described as follows: endothelial E-selectin expression blockers – imaging, HUVEC, immunofluorescence, MLSMR starter and 10KST1 sets, primary screen (AID 487;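 active = visually confirmed hit in the image check and inhibition above 20%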;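 as to inhibition: signal is fraction of cell area covered by stained E-selectin grains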;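 as to nuclei count: 100% = median nuclei count of all wells on the same plate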). Conditions: HUVEC TNFalpha-induced E-selectin immunofluorescence imaging, at 2 µM; inhibition: stronger effect = higher value; nuclei count: measured here: cell number, toxicity.
Experiment [4] concerns the target Voltage-gated potassium channel subunit beta-2 (Rattus norvegicus) (UniProt P62483). As to the kind of experiment: inhibitors of rat Kvbeta2 reductase activity – biochemical, NADPH fluorescence, primary screen (AID 622).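 Also: slope of raw intensity against log time taken from 70 to 1610 s.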 Conditions: recombinant KvBeta, 4-cyanobenzaldehyde reduction, at 10 µM, stronger effect = higher value.
For experiment [5] the target is unchanged. Briefly: enhancers of rat Kvbeta2 NADPH turnover – biochemical, NADPH fluorescence, primary screen (AID 623;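 active = NADPH fluorescence slope more negative than the mean of all samples by about 3 SD, 99.7% confidence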;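 also: fluorescence intensity change per second fitted from 20 to 320 s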). The following applies: Recombinant KvBeta, NADPH fluorescence decrease slope, 10 min; at 10 µM; stronger effect = lower value.
In experiment [6] the target is Alpha-2C adrenergic receptor (Homo sapiens) (UniProt P18825). As to the kind of experiment: compounds altering alpha2C-coupled GIRK flux – cell-based, HEK293 alpha2C/GIRK1/2, thallium flux, primary screen (AID 624;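 active = fluorescence slope after compound addition differing from the mean of all screened samples at 99.7% confidence, in either direction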;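 also: slope of fluorescence ratio to pre-addition baseline per second over 15 to 24 s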). Conditions: thallium flux BTC fluorescence, at 10 µM, actives lie on both sides.
Alpha-2C adrenergic receptor (Homo sapiens), sequence (P18825 whole entry, looked up): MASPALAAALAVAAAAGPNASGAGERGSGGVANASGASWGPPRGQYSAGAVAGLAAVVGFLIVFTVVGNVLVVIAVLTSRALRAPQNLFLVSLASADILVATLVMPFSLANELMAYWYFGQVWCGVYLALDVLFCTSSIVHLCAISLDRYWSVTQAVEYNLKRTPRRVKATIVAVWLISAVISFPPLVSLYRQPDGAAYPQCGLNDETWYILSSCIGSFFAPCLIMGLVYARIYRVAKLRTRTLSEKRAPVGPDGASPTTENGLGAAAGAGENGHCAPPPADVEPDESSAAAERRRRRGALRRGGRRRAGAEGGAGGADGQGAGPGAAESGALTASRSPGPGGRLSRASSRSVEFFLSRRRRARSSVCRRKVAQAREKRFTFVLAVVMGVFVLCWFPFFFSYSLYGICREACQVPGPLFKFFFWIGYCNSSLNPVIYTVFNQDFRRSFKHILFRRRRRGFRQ
Experiment [7] in a line: blockers of RIG-like receptor reporter activation – cell-based, Sendai virus stimulus, luciferase, 10K MLSCN set, TLR/RLR signaling modifier project, primary screen (AID 602276;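 active = inhibition at or above 50% at 10 µM; inactive = inhibition below 50%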;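 also: firefly luciferase from ISG56 promoter only with Renilla not read in this screen; 0% = Sendai virus plus DMSO and 100% = medium plus DMSO without virus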). Conditions: HEK293 RL24 IRF3 luciferase reporter, at 10 µM, stronger effect = higher value. (In general: A reporter such as luciferase makes a cellular process visible.)
The nature of experiment [8]: TLR3 IRF3 reporter activation blockers – cell-based, poly I:C stimulus, luciferase, 10K MLSCN set, primary screen (AID 602277;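 active = inhibition of the reporter signal at or above 50%; inactive = inhibition below 50%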). Conditions: HEK293-TLR3 RL24 IRF3 luciferase reporter, at 10 µM, stronger effect = higher value.

Activity calls are given as the source filed them.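 The calls were made as follows, unless noted: active = fluorescence slope higher than the sample average by over 3 SD (cut at about -0.22 in these data, passing the limit was not always enough); inactive = the rest.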

Voltage-gated potassium channel subunit beta-2 (Rattus norvegicus), sequence (P62483 whole entry, looked up): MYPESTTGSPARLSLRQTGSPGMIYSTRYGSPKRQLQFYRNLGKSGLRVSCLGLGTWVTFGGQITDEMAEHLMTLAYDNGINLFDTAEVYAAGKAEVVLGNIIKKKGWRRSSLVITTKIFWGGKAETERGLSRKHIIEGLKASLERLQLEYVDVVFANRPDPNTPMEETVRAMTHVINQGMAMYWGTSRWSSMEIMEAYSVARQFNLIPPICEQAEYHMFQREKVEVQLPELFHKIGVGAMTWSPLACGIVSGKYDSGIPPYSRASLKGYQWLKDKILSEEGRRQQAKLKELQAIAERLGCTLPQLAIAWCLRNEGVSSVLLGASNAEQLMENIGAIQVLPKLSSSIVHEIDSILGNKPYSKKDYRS

As for `COC(=O)c1ccc(C2C(C#N)=C(N)Oc3cc(C)n(C)c(=O)c32)cc1` (centres undefined), in experiment [1], the cell count stood at 551. Moreover, the inhibition (as a rule, the drop in the measured response relative to a control, in per cent) in experiment [1] is -11.1% (inactive); in experiment [3] it was -1.7% (inactive); in experiment [7] it was 9.77% (inactive); in experiment [8], 6% (inactive). Moreover, the inhibition of aggregation in experiment [2] is 0.4% (inactive). Further, the nuclei count in experiment [2] and in experiment [3] was 111% in each case. In addition, the fluorescence slope in experiment [4] was -0.499 (inactive). The NADPH fluorescence slope in experiment [5] is -4.1e-05 (inactive). In addition, the slope in experiment [6] was 0.00425 (inactive).
Consider `CC(=O)c1cccc(NC(=O)NCc2ccccn2)c1`, for which the cell count in experiment [1] was 655. The inhibition is -6.1% (inactive) in experiment [1], -41.1% (inactive) in experiment [3], -8.72% (inactive) in experiment [7] and -125% (inactive) in experiment [8]. In addition, in experiment [2], the inhibition of aggregation is -1.1% (inactive). For the same compound, the nuclei count in experiment [2] amounted to 132%; in experiment [3] it was 119%. In experiment [4], the fluorescence slope was -0.424 (inactive). In experiment [5], the NADPH fluorescence slope is -4.2e-05 (inactive). Also, in experiment [6], the slope is 0.00223 (inactive).
For the compound `O=C(Nc1ccc(F)cc1)N(Cc1ccco1)Cc1cc2cc3c(cc2[nH]c1=O)OCO3`, in experiment [1], the cell count turned out to be 473. In addition, the inhibition in experiment [1] is 4.5% (inactive); in experiment [3], 15.9% (inactive); in experiment [7] it was -8.59% (inactive); in experiment [8], -15.6% (inactive). Moreover, the inhibition of aggregation in experiment [2] is 6.1% (inactive). In addition, the figures for the nuclei count in experiment [2] and in experiment [3] were 96.6% and 102%, respectively. Besides, the fluorescence slope in experiment [4] was -0.418 (inactive). For the same compound, the NADPH fluorescence slope in experiment [5] is -2e-05 (inactive). Besides, the slope in experiment [6] was 0.0056 (inactive).
Consider `CC1CN(c2nc3ccccc3nc2C(C#N)C(=O)OC2CCCCC2)CC(C)O1` (centres undefined), for which the cell count in experiment [1] is 382. For the same compound, the inhibition in experiment [1] was -6.2% (inactive); in experiment [3] it was -12.3% (inactive); in experiment [7], 15.1% (inactive); in experiment [8], 22.4% (inactive). For the same compound, the inhibition of aggregation in experiment [2] is -28.8% (inactive). For the same compound, the nuclei count in experiment [2] came out at 116%; in experiment [3], 111%. In addition, the fluorescence slope in experiment [4] was -0.364 (inactive). Also, the NADPH fluorescence slope in experiment [5] was 2.4e-05 (inactive). Moreover, in experiment [6], the slope is 0.0019 (active).
As for `CCN(CC)S(=O)(=O)c1ccc(C(=O)N2CCN=C2SCc2cccnc2)cc1`, the cell count in experiment [1] was 213. Moreover, the inhibition in experiment [1] was -3.9% (inactive); in experiment [3], -32.1% (inactive); in experiment [7] it was -1.95% (inactive); in experiment [8], 9.81% (inactive). In experiment [2], the inhibition of aggregation is -5.6% (inactive). Further, the results for the nuclei count in experiment [2] and in experiment [3] were 99.7% and 122%, respectively. Besides, in experiment [4], the fluorescence slope was -0.587 (inactive). Besides, the NADPH fluorescence slope in experiment [5] was -1.9e-05 (inactive). Further, the slope in experiment [6] was 0.0061 (inactive).
Consider `CSc1ccccc1NC(=O)C1CCCO1` (centres undefined), for which the cell count in experiment [1] stood at 842. Moreover, the inhibition in experiment [1] is 4.5% (inactive); in experiment [3] it was -73% (inactive); in experiment [7] it was -13.9% (inactive); in experiment [8], -1.95% (inactive). In addition, the inhibition of aggregation in experiment [2] was 10.2% (inactive). The results for the nuclei count in experiment [2] and in experiment [3] were 105% and 117%, respectively. For the same compound, the fluorescence slope in experiment [4] was -0.429 (inactive). Further, in experiment [5], the NADPH fluorescence slope was 0.000108 (inactive). Besides, in experiment [6], the slope is 0.00731 (inactive).
`COCCNC(=O)CN1CCN(Cc2cccc(Cl)c2)C1=O`: the cell count in experiment [1] turned out to be 752. Also, the inhibition in experiment [1] is -11.6% (inactive); in experiment [3] it was -47.9% (inactive); in experiment [7], 6.1% (inactive); in experiment [8], 16.8% (inactive). For the same compound, the inhibition of aggregation in experiment [2] was 28.6% (inactive). The nuclei count turned out to be 69.7% in experiment [2] and 125% in experiment [3]. For the same compound, the fluorescence slope in experiment [4] was -0.536 (inactive). For the same compound, the NADPH fluorescence slope in experiment [5] was -4.6e-05 (inactive). Besides, in experiment [6], the slope is 0.00677 (inactive).
On to `CC(C)C(=O)Nc1ccc(-c2nc3cccnc3o2)cc1`, for which, in experiment [1], the cell count stood at 413. Besides, the inhibition in experiment [1] is 6.7% (inactive); in experiment [3] it was 23.3% (inactive); in experiment [7], -33.7% (inactive); in experiment [8], -147% (inactive). In experiment [2], the inhibition of aggregation was 12.8% (inactive). The figures for the nuclei count in experiment [2] and in experiment [3] were 109% and 107%, respectively. The fluorescence slope in experiment [4] is -0.262 (inactive). For the same compound, in experiment [5], the NADPH fluorescence slope is 4.8e-06 (inactive). Further, in experiment [6], the slope is 0.0065 (inactive).
`COc1ccc(S(=O)(=O)NCC(=O)N(CC(=O)NCC2CCCO2)c2ccccc2C)cc1` (centres undefined): the cell count in experiment [1] stood at 251. The inhibition in experiment [1] is 2.2% (inactive); in experiment [3], -22.6% (inactive); in experiment [7], 19.2% (inactive); in experiment [8] it was 18.4% (inactive). The inhibition of aggregation in experiment [2] was -8.4% (inactive). In addition, the nuclei count in experiment [2] was 106%; in experiment [3] it was 96.9%. Further, the fluorescence slope in experiment [4] is -0.399 (inactive). Also, the NADPH fluorescence slope in experiment [5] was -6.5e-06 (inactive). For the same compound, the slope in experiment [6] was 0.00632 (inactive).
As to `OC(CN1CCCCC1)Cn1c(C(F)(F)F)nc2ccccc21` (centres undefined), the cell count in experiment [1] worked out at 730. For the same compound, the inhibition was -17.7% (inactive) in experiment [1], -98.5% (inactive) in experiment [3], 12.8% (inactive) in experiment [7] and 24.9% (inactive) in experiment [8]. Besides, in experiment [2], the inhibition of aggregation was 25.1% (inactive). The nuclei count came to 122% in experiment [2] and 95.5% in experiment [3]. The fluorescence slope in experiment [4] is -0.362 (inactive). For the same compound, the NADPH fluorescence slope in experiment [5] was -7.1e-05 (inactive). For the same compound, in experiment [6], the slope is 0.00651 (inactive).
For `Cc1n[nH]c(C)c1N1C(=O)c2cccc3cc(Br)cc(c23)C1=O`, the cell count in experiment [1] is 476. Moreover, the inhibition in experiment [1] is 5.9% (inactive); in experiment [3] it was -36.7% (inactive); in experiment [7] it was 1.78% (inactive); in experiment [8], 27.1% (inactive). Moreover, the inhibition of aggregation in experiment [2] was -9.9% (inactive). In addition, the results for the nuclei count in experiment [2] and in experiment [3] were 103% and 123%, respectively. In addition, the fluorescence slope in experiment [4] was -0.375 (inactive). Moreover, in experiment [5], the NADPH fluorescence slope is -7.7e-05 (inactive). Moreover, the slope in experiment [6] was 0.00408 (inactive).
Regarding `Cc1cc2ccccc2n1CCNC(=O)C1CC1`, the cell count in experiment [1] stood at 709. In addition, the inhibition in experiment [1] was -6.9% (inactive); in experiment [3] it was -35% (inactive); in experiment [7], 11.4% (inactive); in experiment [8], 33.2% (inactive). In experiment [2], the inhibition of aggregation is -3.6% (inactive). Moreover, the nuclei count in experiment [2] worked out at 107%; in experiment [3] it was 120%. The fluorescence slope in experiment [4] is -0.42 (inactive). The NADPH fluorescence slope in experiment [5] is -3.8e-05 (inactive). In addition, the slope in experiment [6] is 0.00596 (inactive).
With `CCOC(=O)N1CCC(NC(=O)C2CCCN(C(=O)c3cc4sccc4n3C)C2)CC1` (centres undefined), in experiment [1], the cell count came to 762. Further, the inhibition in experiment [1] is -5.8% (inactive); in experiment [3], -71.5% (inactive); in experiment [7], 2.87% (inactive); in experiment [8] it was 25.3% (inactive). Moreover, the inhibition of aggregation in experiment [2] was -4.7% (inactive). For the same compound, the nuclei count in experiment [2] was 127%; in experiment [3], 123%. Besides, the fluorescence slope in experiment [4] is -0.556 (inactive). Moreover, in experiment [5], the NADPH fluorescence slope was -4.1e-05 (inactive). The slope in experiment [6] is 0.00546 (inactive).
In the case of `Cc1cc(C)c2cc3c(ccn3C3OC[C@H](O)[C@H](O)[C@H]3O)cc2n1` (some centres undefined), the cell count in experiment [1] came to 699. Also, the inhibition in experiment [1] is -21.8% (inactive); in experiment [3] it was -106% (inactive); in experiment [7], 15.4% (inactive); in experiment [8] it was 27.3% (inactive). Further, the inhibition of aggregation in experiment [2] was -19.6% (inactive). Moreover, the values for the nuclei count in experiment [2] and in experiment [3] were 121% and 95.9%, respectively. In addition, the fluorescence slope in experiment [4] is -0.0157 (active). In experiment [5], the NADPH fluorescence slope was -2.8e-05 (inactive). The slope in experiment [6] is 0.002 (inactive).
